Only some compounds are listed: those with a hit (about 10% of all), similar ones and a draw of the others.
Six1-Eya2 inh – qHTS Assay for Inhibitors of the Six1/Eya2 Interaction. Homeobox protein SIX1 (Homo sapiens) + Protein phosphatase EYA2 (Homo sapiens), …. AlphaScreen GST-Six1/His-Eya2 binding, biochemical; hits give low values. activity change, % (test concentration not listed). 360,000 tested, 0.56% active; in the data active = activity change below about -65%; inconclusive = mostly about -30% to -63%; note: % is set by controls: 0 for no effect and ±100 for the full control effect
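AlphaScreen with GST-Six1 and His-Eya2 (5X mix: 250 nM and 500 nM), glutathione donor and nickel acceptor beads; buffer 50 mM Tris pH 8.0, 300 mM NaCl, 1 mM TCEP; 1 h at 37 C in the dark.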
CtBP-E1A inh – qHTS Assay for Inhibitors of the CtBP/E1A Interaction. CtBP / adenovirus E1A interaction (AlphaScreen). AlphaScreen GST-E1A/His-CtBP binding, 1536-well; hits give low values. activity change, % (no concentration beside the values). 340,000 tested, 0.49% active; in the data active = activity change below about -65%; inconclusive = mostly about -30% to -63%; note: % is set by controls: 0 for no effect and ±100 for the full control effect
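AlphaScreen with 125 nM GST-E1A and 125 nM His-CtBP (5X stocks) in Tris pH 8.0, 300 mM NaCl, BSA, Tween 20, TCEP. Compounds preincubated 2 h at 37 deg C, then glutathione donor/nickel acceptor beads added for 1 h at 37 deg C in dark.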
G9a inh – qHTS Assay for Inhibitors of Histone Lysine Methyltransferase G9a. Histone-lysine N-methyltransferase EHMT2 (Homo sapiens), Q96KQ7. Potency, µM (top dose mostly 102 µM), inactives show at the top dose activity, negative = inhibition, hits mostly inhibitors. 350,000 tested, 8.8% active. G9a H3K9 monomethylation, AlphaScreen, 2 h; note: potency is the fitted concentration of half-maximal effect; % is set by controls: 0 for no effect and ±100 for the full control effect; nearly all actives have a fitted effect of over 75% in size
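Signal arises when biotinylated H3K9 peptide, once monomethylated, bridges streptavidin donor and antibody-captured acceptor beads. Enzyme at 20 nM was preincubated 15 min with test compounds; peptide 500 nM and SAM 20 uM then reacted for 2 h.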
BAZ2B inh – qHTS Assay for Inhibitors of BAZ2B. Bromodomain adjacent to zinc finger domain protein 2B (Homo sapiens), Q9UIF8. AlphaScreen BAZ2B-H3K14Ac peptide displacement. Potency, µM (titrated, usually from 114 µM), inactives show top-dose activity change, negative = inhibition, hits mostly inhibitors. 360,000 tested, 4.4% active. AID 504333, 2011; note: potency is the fitted concentration of half-maximal effect; % is set by controls: 0 for no effect and ±100 for the full control effect; nearly all actives have a fitted effect of over 60% in size
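Multi-concentration screen (max 110 uM) measuring displacement of acetylated histone H3 peptide from BAZ2B by AlphaScreen, using 50 nM protein, 50 nM peptide and 10 ug/mL streptavidin donor plus Ni-chelate acceptor beads.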
HP1b binding inh – HTS for Inhibitors of HP1-beta Chromodomain Interactions with Methylated Histone Tails | Chromobox protein homolog 1 (Homo sapiens), P83916 | AlphaScreen HP1-beta / biotin-H3K9me3 peptide binding | Potency, µM (top dose mostly 114 µM), inactives show at the highest dose activity change, negative = inhibition, most hits filed as inhibitors | 390,000 tested, 0.56% active | AID 540317, 2011; note: potency is the fitted concentration of half-maximal effect; nearly all actives have a fitted effect of over 70% in size
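HP1-beta protein (50 nM final) preincubated 30 min at room temperature with biotinylated H3(1-18)K9me3 peptide (50 nM) in PBS pH 7.4, 0.01% Tween-20, then compound added for 30 min. AlphaScreen streptavidin donor/nickel chelate acceptor beads (10 ug/mL final), 30 min dark, luminescence read.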
JMJD2A Tudor – qHTS Assay for Inhibitors of JMJD2A-Tudor Domain; Lysine-specific demethylase 4A (Homo sapiens), O75164; AlphaScreen JMJD2A-Tudor / H3K4me3 peptide binding; Potency, µM (doses to about 114 µM), for inactives: top-dose activity change, negative = inhibition, actives largely listed as inhibitors; 390,000 tested, 4.4% active; note: potency is the fitted concentration of half-maximal effect; % is set by controls: 0 for no effect and ±100 for the full control effect; nearly all actives have a fitted effect of over 50% in size
Target sequence (O75164 whole entry, looked up, the tested form may be a part): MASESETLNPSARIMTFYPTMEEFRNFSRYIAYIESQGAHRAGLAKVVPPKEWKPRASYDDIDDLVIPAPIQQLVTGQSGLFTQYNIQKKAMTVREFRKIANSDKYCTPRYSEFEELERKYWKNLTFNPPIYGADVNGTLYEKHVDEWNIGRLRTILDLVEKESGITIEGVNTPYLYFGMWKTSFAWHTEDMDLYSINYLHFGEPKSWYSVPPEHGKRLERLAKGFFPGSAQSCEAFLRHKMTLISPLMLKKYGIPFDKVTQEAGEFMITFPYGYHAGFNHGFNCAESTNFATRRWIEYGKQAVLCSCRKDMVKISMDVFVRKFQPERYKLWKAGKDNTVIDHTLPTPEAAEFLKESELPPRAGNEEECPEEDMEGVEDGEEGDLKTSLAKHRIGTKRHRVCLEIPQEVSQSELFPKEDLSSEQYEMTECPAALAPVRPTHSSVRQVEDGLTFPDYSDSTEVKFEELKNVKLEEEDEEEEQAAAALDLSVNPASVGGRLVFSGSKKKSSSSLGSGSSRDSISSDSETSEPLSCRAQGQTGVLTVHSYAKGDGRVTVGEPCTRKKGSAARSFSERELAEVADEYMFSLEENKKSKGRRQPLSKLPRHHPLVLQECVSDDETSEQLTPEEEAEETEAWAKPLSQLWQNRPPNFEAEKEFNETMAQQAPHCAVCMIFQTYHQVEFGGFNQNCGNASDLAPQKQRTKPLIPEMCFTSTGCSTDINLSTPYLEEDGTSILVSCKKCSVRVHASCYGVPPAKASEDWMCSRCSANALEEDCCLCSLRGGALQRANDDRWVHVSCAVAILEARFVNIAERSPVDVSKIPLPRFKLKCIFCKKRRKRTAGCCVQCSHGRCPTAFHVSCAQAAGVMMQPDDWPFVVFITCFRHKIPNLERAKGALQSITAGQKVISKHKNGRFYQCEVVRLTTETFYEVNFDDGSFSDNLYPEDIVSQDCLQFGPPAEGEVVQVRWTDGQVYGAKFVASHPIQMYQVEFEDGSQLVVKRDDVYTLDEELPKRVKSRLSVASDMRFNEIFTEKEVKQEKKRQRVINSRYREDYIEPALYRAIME
Numbers without * were called inactive; ? = inconclusive; . = not tested or not shown; [ ] = another dose, or the depositor's remark. Unless noted, calls come from the whole dose curve; as a rule, active = well fitted inhibition curve with a large enough effect; inconclusive = small, poorly fitted or top-dose-only effect; inactive = no such curve, though single readings can be large or run the other way.

SMILES	Six1-Eya2 inh	CtBP-E1A inh	G9a inh	BAZ2B inh	HP1b binding inh	JMJD2A Tudor
Cc1ccc(OCCN2C(=O)C(=O)c3cc(C)ccc32)cc1	-2	-6	25µM*	35µM*	?	56µM*
Cc1ccc(NC(=O)C(=O)Nc2ccc(C)cn2)nc1	1	2	26%[59 µM]	-14%	33%	7%
COc1ccc(OC)c(CN2CCN(Cc3cc(=O)oc4cc(O)ccc34)CC2)c1	-12	-6	35µM*	-19%	15%	-20%
COc1ccc(NC(=O)Nc2ccc3c(c2)C(=O)N([C@H](C)CO)C[C@H](C)[C@@H](CN(C)C(=O)Nc2ccccc2)O3)cc1	?	-67*	.	.	14%	-26%
Cc1ccc(NC(=O)CCC(=O)c2ccc(Cl)s2)nc1	-1	.	23%[12.7 µM]	56µM*	17%	-30%
COCCn1c(C)cc(O)c(C(c2ccc(OC)cc2)N2CCN(c3ccccc3)CC2)c1=O (configuration not stated)	.	.	?	6%	15%[57 µM]	-26%
C=CCOn1c(=O)c(-c2ccc(OC)c(OC)c2)[n+]([O-])c2ccccc21	-5	-5	8.9µM*	-38%	-23%	89µM*
O=C(O)CN1C2=NCCCN2c2ccccc21	2	1	?	-25%	14%	5%
Cc1ccc(-n2c(O)c(/C=N/n3cnnc3)c3ccccc3c2=O)cc1	-3	-5	?	50µM*	-4%	56µM*
CCOc1ccccc1C(=O)Nc1ccc2nc3c(c(Nc4ccc(OC)c(OC)c4)c2c1)CCCC3	.	.	-29%[59 µM]	-35%	-22%	?
CCOc1ccc(C(=O)NC(=S)Nc2ccc(NC(=O)CC)cc2)cc1[N+](=O)[O-]	-3	0	24%[59 µM]	7%	13%	-11%
COc1ccccc1OCC(=O)NCC1(N(C)C)CCCCC1	.	.	-5%[59 µM]	-3%	38%	-4%
CCOC(=O)C1CCCN(C(=O)c2c(C)nn(-c3ccc(F)cc3)c2-n2cccc2)C1 (configuration not stated)	.	.	7%[59 µM]	-29%	41%	-4%
Cc1ccc(C)c(N2CCN(S(=O)(=O)c3ccc4[nH]c5c(c4c3)CCCC5)CC2)c1	.	.	?	-35%	17%	-36%
Cc1nc(S/C(=C/c2ccc(-c3ccc(C(=O)O)cc3)o2)C(=O)O)n[nH]1	-27	0	11µM*	10µM*	?	20µM*
CCN1C(=O)CC(C(=O)OC)=C1C	5	.	-26%	3%	53%	1%
O=C1[C@@H]2C(Cc3ccc(O)cc3)NC3(C(=O)Nc4ccc(F)cc43)[C@@H]2C(=O)N1c1ccccc1 (some centres not stated)	-2	2	79µM*	-37%	-17%	79µM*
Cc1cc2c(s1)c1cnn(Cc3ccccc3F)c(=O)c1n2Cc1ccccc1F	.	.	.	.	.	3%
O=C(CN1C(=O)CSc2ccc(S(=O)(=O)N3CCCC3)cc21)NCc1ccccc1Cl	.	.	-4%[59 µM]	-17%	15%	-18%
Cc1ccc(C)c(N(C)C(=O)CCNC(=O)Cn2cnc3ccccc3c2=O)c1	.	.	-5%[59 µM]	0%	13%	-18%
CCc1cccc(NC(=O)Cn2c(=O)n(CCCCCC(=O)NCc3ccc(F)cc3)c(=O)c3sccc32)c1	.	.	3%[59 µM]	-2%	15%	-10%
CC(O)(CS(=O)(=O)Cc1ccccc1)c1ccc(Cl)cc1 (configuration not stated)	0	.	-31%	-30%	35%	2%
Nc1ccccc1C(=O)N=Nc1[nH]c(N)c2ccccc12	-76*	-87*	8%[59 µM]	35µM*	31%	79µM*
CCOc1cc(Cl)c(S(=O)(=O)n2cc(C)nc2CC)cc1Cl	.	.	-5%[59 µM]	-21%	15%	-2%
O=[N+]([O-])c1cc(Cl)c(O)c2ncccc12	-80*	-91*	25µM*	20µM*	?	22µM*
C#CCOCCOCCOCCNc1nc(N2CCN(C(=O)C([C@@H](C)CC)n3cc(C(N)Cc4ccc(O)cc4)nn3)CC2)nc(N2CCN(C(=O)[C@H](CCC(=O)O)n3cc(C(N)CC(C)C)nn3)CC2)n1 (some centres not stated)	-10	-13	?	50µM*	53%	56µM*
